Assay results taken from PubChem BioAssay AID687014 (The Scripps Research Institute Molecular Screening Center, 2013).
In all, about 370,000 compounds went through this assay and about 6,800 (1.8%) were called active.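 The calls were made as follows: active = activation above a cutoff set at the mean of all screened compounds plus 3 SD (cut at about 10% in these data); inactive = the rest.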 Only a selection was taken, and actives are over-represented in it overall.

What follows are compounds tested on Nuclear hormone receptor DAF-12 (Heterodera glycines), GAL4 fusion (assay: H. glycines DAF-12 receptor agonists, primary screen, cell-based, luminescence, HEK293, GAL4 fusion, UAS-luciferase (AID 687014;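 also: 0% = DMSO wells and 100% = sodium butyrate wells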)). Settings: HEK293 GAL4-hgDAF12 UAS-luciferase reporter, agonist luminescence; at 6.8 µM; hits give high values; normalized to butyrate control.
With `CCOC(=O)CC(NC(=O)C1c2ccccc2Oc2ccccc21)c1ccc(C)cc1` (stereo unspecified) the activation was -2.51% (inactive).
`CC(=O)Nc1cccc(-c2csc(Nc3cccc(C)n3)n2)c1` was tested, and the activation was 16.6% (active).
`Cc1cccc(NC(=O)c2cccc(C(=O)Nc3cccc(C)c3C)n2)c1C` was tested, and the activation was -1.93% (inactive).
With `O=C(Nc1ccc2ccccc2c1[N+](=O)[O-])c1ccccc1` the activation was 15.2% (active).
For `Cc1cnc(C(=O)N2CCCC(C(=O)c3ccc(C(F)(F)F)cc3)C2)cn1` (stereo unspecified), the activation was 19.4% (active).
With `Cc1ccccc1CS(=O)(=O)Cc1ccc(C(=O)Nc2ccc(Cl)cc2)o1` the activation was -3.81% (inactive).
For `CC1CN/C(=C\C(=O)c2ccc(Br)cc2)C(=O)N1` (stereo unspecified), the activation was 10.5% (active).
For `Cc1ccc(S(=O)(=O)N(C)c2ccc(OCC(=O)OCC(=O)N(CC#N)c3ccccc3)cc2)cc1`, the activation was -0.04% (inactive).
For `COc1ccc(/C=N/NC(=O)Cn2cc(C(F)(F)F)ccc2=O)cc1`, the activation was -5.01% (inactive).
For `CCN(c1ccccc1)S(=O)(=O)c1cc(C(=O)NCc2ccccn2)ccc1C`, the activation was 0.44% (inactive).
In the case of `Cc1ccc(-n2c(COc3ccccc3)nnc2SCC(=O)Nc2ccc3c(c2)OCCO3)cc1`, the activation is reported as -0.21% (inactive).
`O=C(CCCCCN1C(=O)C2C3C=CC(C3)C2C1=O)Nc1ccccc1` (stereo unspecified) was tested, and the activation was 8.92% (inactive).
For `COc1ccc(C(=O)Nc2ccc(-n3nncc3C(C)(C)C)cc2)cc1`, the activation was -2.44% (inactive).
For `N#Cc1ccc(OC[C@@H](O)CN2CCC(C(O)(c3ccccc3)c3ccccc3)CC2)c(F)c1`, the activation was -0.04% (inactive).
In the case of `CN(C(=O)COC(=O)c1cc(=O)[nH]c2ccccc12)C1CCCCC1`, the activation is reported as 6.7% (inactive).
For `CN1OC[C@@H]2CN[C@H](c3ccc(-c4ccccc4)cc3)C[C@@H]21`, the activation was 10.5% (active).
With `O=C(Nc1ccccc1)Nc1nnc(COc2ccccc2F)s1` the activation was -2.63% (inactive).
`CCCCNC(=O)C[C@@H]1C(=O)N(CCc2ccc(Cl)cc2)C2=CCCC[C@]21C(=O)OCC` was tested, and the activation was -1.77% (inactive).
With `O=C(CSc1cccc[n+]1[O-])NCCCc1ccccc1` the activation was 1.17% (inactive).
In the case of `O=C(NCCc1ccc(C(F)(F)F)cc1)c1ccc2c(c1)OCO2`, the activation is reported as 0.07% (inactive).
With `C[N+](C)(C)CCNC(=O)c1c[nH]c2ccccc12` the activation was 0.11% (inactive).
For `O=S(=O)(c1ccccc1)N1CCC(c2nc3ccccc3o2)CC1`, the activation was -0.98% (inactive).
`COc1ccc(-n2c(COc3ccccc3)nnc2SCC(=O)Nc2ccc3c(c2)OCO3)cc1` was tested, and the activation was -2.9% (inactive).
With `COc1ccc(-c2nc3n(c2Br)CCC3)cc1` the activation was 5.25% (inactive).
In the case of `Cc1ccc(C2=CCN(C)C(=O)N2c2ccc(Cl)cc2)cc1`, the activation is reported as 7.34% (inactive).
In the case of `CNS(=O)(=O)c1ccc(NC(=O)Nc2ccc3c(c2)OCO3)cc1`, the activation is reported as 18.5% (active).
With `CC(C)Cc1cc(C(=O)NCCc2ccccc2)no1` the activation was 13% (active).
`Cc1c(Cl)c([N+](=O)[O-])nn1Cc1ccc(C(=O)N/N=C\c2cc(Cl)ccc2O)o1` was tested, and the activation was 0.23% (inactive).
For `COc1ccccc1C(=O)CSc1nnc(-c2ccccn2)n1-c1ccccc1`, the activation was -5.4% (inactive).
In the case of `Cc1ccc(-n2c(SCC(=O)Nc3ccc(S(=O)(=O)Nc4nccs4)cc3)nnc2-c2ccccn2)cc1`, the activation is reported as -1.35% (inactive).
For `CC(C)CNc1cccc2c1S(=O)(=O)N(Cc1cn(Cc3ccc(Cl)cc3)nn1)Cc1ccccc1O2`, the activation was 1.68% (inactive).
`Cc1ccc2nc(-c3cccnc3)c(NC3CCCC3)n2c1` was tested, and the activation was -2.27% (inactive).
In the case of `COc1ccc(C2=CN(Cc3ccccc3)C(c3ccc(OC)cc3)CC2=O)cc1` (stereo unspecified), the activation is reported as 1.21% (inactive).
`CC(Sc1nc2cc(Cl)ccc2s1)C(=O)Nc1ccc2c(c1)OCO2` (stereo unspecified) was tested, and the activation was 7.08% (inactive).
For `O=C(COC(=O)CNC(=O)c1ccccc1F)NCC(F)(F)F`, the activation was -2.85% (inactive).
For `Clc1ccc(C(Cn2ccnc2)OCc2ccsc2Cl)c(Cl)c1` (stereo unspecified), the activation was -0.6% (inactive).
`O=C(CSc1nnc(-c2ccccn2)n1-c1ccccc1)Nc1ccc2cn[nH]c2c1` was tested, and the activation was 6.78% (inactive).
In the case of `CC(C)(C)OC(=O)NCCc1ccccc1/C=C/S(=O)(=O)NCc1ccc(F)cc1`, the activation is reported as 0.52% (inactive).
For `CC(=O)Nc1cnc(-c2ccc(O)cc2C)cn1`, the activation was 0.71% (inactive).
With `O=[N+]([O-])c1ccc2c(c1)Nc1nc3ccccc3nc1N2` the activation was 27.2% (active).
For `COC(=O)C12C=C3CC(c4ccccc4)=C3C(=O)N1Cc1[nH]c3ccccc3c1C2` (stereo unspecified), the activation was -0.17% (inactive).
`O=C(Nc1ccc2nc3n(c(=O)c2c1)CCCC3)c1ccc(Cl)nc1` was tested, and the activation was 1.23% (inactive).
In the case of `COc1ccc(Nc2cc(=O)n(-c3ccccc3)c3c2c(=O)n(C)c(=O)n3C)cc1`, the activation is reported as -1.79% (inactive).
`COc1ccc(NC(=O)C2CCC(CNC(=O)[C@@H]3Cc4ccccc4CN3)CC2)cc1` (stereo partly specified) was tested, and the activation was -1.49% (inactive).
With `Cc1ccc(CSc2nnc(SCC(=O)NN=Cc3cc(Br)ccc3F)s2)cc1` the activation was 6.25% (inactive).
For `O=C(CN1C(=O)c2ccccc2S1(=O)=O)N1CCc2ccccc21`, the activation was -10.8% (inactive).
`NC(=O)c1nnsc1-c1ccc(-c2snnc2C(N)=O)cc1` was tested, and the activation was 2.87% (inactive).
With `O=S(=O)(NCCc1csc(-c2ccccc2)n1)c1cccnc1` the activation was -0.11% (inactive).
`CSc1nc2nc3c(c(=O)n2[nH]1)CCC3` was tested, and the activation was -0.35% (inactive).
`Cc1ccnc(-n2sc3ccccc3c2=O)n1` was tested, and the activation was 4.36% (inactive).
For `COc1cccc(-c2nc(CS(=O)(=O)CC(=O)NCCc3ccc(OC)c(OC)c3)c(C)o2)c1`, the activation was 0.2% (inactive).
In the case of `Cc1ccc(-c2nc3ccc(Br)cn3c2Cc2ccccc2C(F)(F)F)cc1`, the activation is reported as 12.4% (active).
In the case of `O=C(NNC(=S)NC1CCCCC1)c1ccccc1Cl`, the activation is reported as -1.15% (inactive).
With `COC(=O)c1ccc(NC(=S)Nc2cccc(C)n2)cc1` the activation was 1.63% (inactive).
With `O=C(CNS(=O)(=O)c1ccccc1F)N1CCN(c2ccccn2)CC1` the activation was 0.61% (inactive).
For `CCOc1ccc(NC(=O)N(CCC(C)C)C(C)c2ccco2)cc1` (stereo unspecified), the activation was -1.26% (inactive).
For `CCc1c(C)c2c(C)[nH]nc2oc1=O`, the activation was -1.18% (inactive).
With `O=S1(=O)c2c(cccc2N2CCCCC2)O[C@H](COCc2ccccc2)CN1C1CC1` the activation was -1.38% (inactive).
With `O=C(Nc1ccc(F)cc1)C(CCc1ccccc1)N1CCN(CC(=O)N2CCCC2)CC1` (stereo unspecified) the activation was -2.94% (inactive).
For `COc1cccc(CC(=O)N2CCN(C(=O)C(=O)c3cccc(C(F)(F)F)c3)CC2)c1`, the activation was -0.52% (inactive).
With `C=CCN(C(=O)[C@@H](CCCC)[C@@H](O)c1ccc(Cl)cc1)c1ccccc1` the activation was 1.69% (inactive).
`c1ccc(Nc2nc(-c3ccncc3)cs2)nc1` was tested, and the activation was 14.5% (active).
For `CC(=O)c1ccc(N2CCN(CC(O)c3ccccc3)CC2)cc1` (stereo unspecified), the activation was -0.45% (inactive).
With `O=C(c1cccs1)N1CCCC(c2nc(-c3ccc(F)cc3)no2)C1` (stereo unspecified) the activation was 3.47% (inactive).
`Cc1cc(NCCc2c[nH]c3ccccc23)ccc1Oc1cccnc1` was tested, and the activation was -6.96% (inactive).
For `O=C(CCS(=O)(=O)c1cccc2nsnc12)N1CCN(c2ccccc2F)CC1`, the activation was 0.1% (inactive).
For `CCn1c(NC(=O)c2nn(C)cc2Br)nc2ccccc21`, the activation was -4.58% (inactive).
With `O=c1oc(-c2ccccc2NS(=O)(=O)c2ccc(Cl)cc2)nc2ccccc12` the activation was 0.61% (inactive).
With `CCS(=O)(=O)c1ccc2oc(SCC(=O)N3c4ccccc4CC3C)nc2c1` (stereo unspecified) the activation was -2.27% (inactive).
With `Cc1cc(NC(=O)Nc2ccccc2[N+](=O)[O-])no1` the activation was 4.97% (inactive).
`Cc1cccc(C(=O)Nc2c(-c3ccc(F)cc3)nc3ncccn23)c1` was tested, and the activation was -2.47% (inactive).
In the case of `COc1ccc(CNC(=O)COC(=O)c2sccc2C)cc1OC`, the activation is reported as 0.76% (inactive).
In the case of `Cc1ccc(OCCOc2cccc(/C=N/NC(N)=O)c2)cc1`, the activation is reported as 5.18% (inactive).
For `Cc1cc(C(=O)NN=C/C=C/c2ccco2)n[nH]1`, the activation was -0.85% (inactive).
For `COC(=O)c1cc2c(c3c4cc(F)ccc4n(S(=O)(=O)c4ccccc4)c13)C(=O)N(Cc1ccccc1OC)C2`, the activation was 0.57% (inactive).
`CN[C@H]1C[C@H]2c3[nH]c4c(-c5ccccc5)cccc4c3CCN2C(=O)[C@H]1[C@H](C)O` was tested, and the activation was -0.57% (inactive).
`O=C(Nc1cccc(F)c1)NC1CCCCCCC1` was tested, and the activation was 10.7% (active).
`CN(C)c1ccc(-c2nnc(-c3cccnc3)o2)cc1` was tested, and the activation was 10.8% (active).
In the case of `Cc1ccc(NC(=S)Nc2ncccc2C)c(C)c1`, the activation is reported as 11.8% (active).
For `CC(=O)C1(C(=O)Nc2nccs2)CC(c2ccccc2C(F)(F)F)=NO1` (stereo unspecified), the activation was 0.67% (inactive).
For `Cn1c(NC(=O)c2ccccc2)nc2ccccc21`, the activation was 15.2% (active).
With `Cc1ccc(-c2nnc(-n3nnc4ccccc43)c3ccccc23)cc1` the activation was 0.07% (inactive).
`Cc1ccccc1CN1CCCCC(NC(=O)Nc2ccccc2F)C1=O` (stereo unspecified) was tested, and the activation was -3.67% (inactive).
`COC(=O)CC1CCc2cc(C)cc(C(CC(C)C)NC(=O)[C@H](CC(C)C)NC(=O)OCc3ccccc3)c2O1` (stereo partly specified) was tested, and the activation was -1.05% (inactive).
With `CSCCC(NC(=O)c1ccco1)C(=O)OCC(=O)Nc1ncc(Cl)c(C)c1Cl` (stereo unspecified) the activation was -1.62% (inactive).
`CC(C)C(C)NC(=O)COc1ncnc2ccccc12` (stereo unspecified) was tested, and the activation was 1.57% (inactive).
For `Brc1ccccc1C1N=C(c2ccccc2)NO1` (stereo unspecified), the activation was 20.2% (active).
With `CC1CCCN(c2ccc(C(=O)NCCc3ccccc3)cn2)C1` (stereo unspecified) the activation was 18.4% (active).
With `COc1ccc(-c2csc(Cc3nc(O)cs3)n2)cc1` the activation was 21.6% (active).
For `C/C(=N\Nc1ccc(S(N)(=O)=O)cc1[N+](=O)[O-])c1cccs1`, the activation was -0.57% (inactive).
`Cc1cccc(OCC(=O)NC2CC(C)(C)NC(C)(C)C2)c1` was tested, and the activation was 0.72% (inactive).
